An excerpt weighted towards active compounds, which were near 15% of everything screened.
Pf growth 96h: Primary qHTS for delayed death inhibitors of the malarial parasite plastid, 96 hour incubation; P. falciparum luciferase reporter growth, 96 h; Potency, µM (doses to about 28.7 µM), for the others: at the highest dose activity change, negative = inhibition, usual class: inhibitors; 6.9% of 320,000 active; also: potency is read from the fitted curve at half-maximal effect; % is scaled to controls: 0 for no effect and ±100 for the full control effect
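96 h incubation, 37 C, 5% CO2, of luciferase-reporter P. falciparum-infected RBCs (2% hematocrit, 0.05% parasitemia final) with test compounds; endpoint luminescence.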
Pf growth 48h: Primary qHTS for delayed death inhibitors of the malarial parasite plastid, 48 hour incubation; P. falciparum luciferase growth in erythrocytes, 48 h; Potency, µM (highest dose often 28.7 µM), without a hit: top-dose activity change, negative = inhibition, most hits filed as inhibitors; 5.9% of 310,000 active; AID 504832, 2011; also: potency is read from the fitted curve at half-maximal effect; % is scaled to controls: 0 for no effect and ±100 for the full control effect
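First compound was added to culture medium, then infected red cells at 0.1% parasitemia and 2% hematocrit (final). After incubation at 37 C under 5% CO2, luciferase detection reagent was dispensed and light output recorded.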
SARS PLpro yeast: qHTS of Yeast-based Assay for SARS-CoV PLP; S. cerevisiae expressing SARS-CoV PLpro, growth rescue; Potency, µM (highest dose often 32.9 µM), without a hit: at the highest dose activity, positive = growth rescue, actives largely listed as activators; 0.19% of 330,000 active; calls by dose curve; also: potency is read from the fitted curve at half-maximal effect; 0% is about no effect; nearly all actives have a fitted effect of over 55% in size
HCMV inh: qHTS Assay for inhibitors of the human cytomegalovirus (HCMV) | HFF cells, HCMV-luciferase reporter, 72 h; active compounds read low | activity change, negative = inhibition, % at 57.5 µM | 4.5% of 410,000 active; in the data active = activity change below about -60%; inconclusive = no clear call, values can overlap the other calls; inactive = above about -39%; also: % is scaled to controls: 0 for no effect and ±100 for the full control effect
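Steps: HFFs plated, 16 h 37C; compounds added; HCMV-luciferase added to MOI 1 PFU/cell; 72 h 37C; OneGlo reagent, 5 min room temperature; luminescence read, normalized to controls.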
HCV inh: qHTS Assay for Inhibitors of Hepatitis C Virus (HCV) | Huh7.5.1 HCVcc-Cre infection, luciferase reporter, 44 h | Potency, µM (highest dose often 41.8 µM), for the others: at the top dose activity change, negative = inhibition, usual class: inhibitors | 3.4% of 340,000 active | AID 651820, 2012; also: potency is read from the fitted curve at half-maximal effect; % is scaled to controls: 0 for no effect and ±100 for the full control effect
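After 44 h co-culture of compound, cells and HCVcc-Cre (~0.5 moi), substrate is added for 15 min at room temperature and luciferase measured over 15 sec. Cells were seeded at 1,000/well and pre-cultured 4 h.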
Sm TGR inh: qHTS Assay for the Inhibitors of Schistosoma Mansoni Peroxiredoxins. 3% of 360,000 active. AID 485364, 2010. Potency, µM (titrated, usually from 114 µM), inactives show at the top dose activity change, negative = inhibition, usual class: inhibitors. purified TGR, DTNB reduction, TNB absorbance 405 nm; also: potency is read from the fitted curve at half-maximal effect; % is scaled to controls: 0 for no effect and ±100 for the full control effect; nearly all actives have a fitted effect of over 60% in size
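Kinetic colorimetric format: TGR-catalysed, NADPH-driven DTNB reduction monitored via TNB absorbance. Enzyme dispensed at 20 nM; compound exposure 15 min at room temperature before reaction start.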
An asterisk follows results filed as active; ? = inconclusive; . = not tested or not shown; ! = repeats disagree; [ ] = dose if it differs, or a comment. Unless noted, calls follow the shape of the dose curve; as a rule, active = well fitted curve in the direction sought with a large enough effect; inconclusive = small, poorly fitted or top-dose-only effect, or another doubt; inactive = no such curve, though single readings can be large; an effect the other way counts as inactive or inconclusive.

SMILES | Pf growth 96h | Pf growth 48h | SARS PLpro yeast | HCMV inh | HCV inh | Sm TGR inh
COc1cccc(N2CCN(c3c4c(nc5ncnn35)CCC4)CC2)c1 | 13.1µM* | ? | -1.9% | -86.1* | ? | -22.3%
CN(C(=O)C1CCC(=O)N(CCCN2CCCC2=O)C1)C(C1CC1)C1CC1 (centres undefined) | 37.2% | 9.3% | -9.6% | ? | 0.9% | -0.8%
Cc1ccccc1-c1cccc([C@@H]2C[C@H]3C(CN2)CON3C)c1 (some centres undefined) | . | . | . | -16.5 | ? | .
Nc1nc(-c2ccccn2)nc(N)c1Cc1ccccc1F | 5.22µM* | ? | 26.2% | -102.0* | ? | 0.0%
O=C(NC(=S)Nc1ccc(Cl)cc1)c1cncc(Br)c1 | . | . | . | ? | -9.2% | .
S=c1[nH]nc(-c2ccccn2)n1/N=C/c1ccc(-c2ccccc2Br)o1 | 28.7% | 15.0% | -2.6% | ? | 3.2% | -6.8%
N#CC1=C(S)N(c2ccccc2)C(c2ccc(-c3cc(Cl)ccc3Cl)o2)NC1=O (centres undefined) | 36.9% | 2.3% | -0.8% | -12.2 | 4.4% | -6.5%
CCOc1ccc(CNCCCSc2ncccn2)cc1 | 10.4µM* | -14.9% | -2.0% | 3.3 | -1.7% | -11.3%
COc1cccc2c1[C@@H]1CN(CCCCn3c(=O)[nH]c4c(sc5ncc(-c6ccccc6)nc54)c3=O)C[C@@H]1CO2 | ? | ? | . | -28.8 | 3.55µM* | -8.7%
Clc1ccc(CN2CCN(c3ncccn3)CC2)cc1 | ? | -19.7% | 0.9% | -14.5 | -7.0% | -23.0%
CCc1cccc(NC(=O)C(Cc2ccccc2)NS(=O)(=O)c2ccc3c(c2)oc(=O)n3C)c1 (centres undefined) | . | . | . | -1.7 | . | 1.7%
Cc1[nH]n2c(=O)c3c(nc2c1-c1ccccc1)CCCC3 | -13.3% | ? | -0.3% | 5.7 | -14.7% | -13.5%
Cc1ccccc1C(=O)NNc1ncnc2c1cnn2-c1cccc(Cl)c1 | . | . | . | -34.4 | . | -0.1%
COc1ccc(Nc2nc3c([nH]2)c(=O)[nH]c(=O)n3C)cc1 | 13.1µM* | 2.8% | -1.0% | 35.0 | 12.0% | 0.0%
CCN(CC)c1ccc(N=Nc2nn(C)c(C)c2[N+](=O)[O-])cc1 | 3.7µM* | ? | 8.6% | ? | ? | -9.4%
O=C1NCCN(Cc2cccc(Oc3ccccc3)c2)C1CC(=O)N1CCCO1 (centres undefined) | 5.22µM* | 15.4% | -1.0% | 12.1 | -16.1% | 32.5%
O=C1NC(=S)N/C1=C/c1cccc([N+](=O)[O-])c1O | 1.85µM* | ? | -4.1% | 47.0 | -1.5% | 4.5%
COc1ccc(-c2nc(/C=C3\C(C)=Nc4ccccc43)c(O)o2)cc1 | 30.2% | 1.8% | -6.6% | -8.7 | ? | 44.7µM*
CC(C)(C)Nc1nc(NCc2cccnc2)nc(N2CCOCC2)n1 | ? | 5.22µM* | 10.0% | 0.4 | -16.7% | -3.2%
Cc1c(C(=O)N2CCC(C)CC2)oc2ccc3c(c12)C(O)CC1(CCCCC1)O3 (centres undefined) | -11.7% | -3.7% | -8.9% | -70.2* | ? | 0.4%
Cc1cc(C)nc(N/N=C/c2cc(C)n(CC(F)(F)F)c2C)n1 | ? | ? | 2.3% | -74.7* | -0.1% | -6.0%
CCCCN(CCCC)CCNC(=O)Cn1nc(CC)n2c(cc3sccc32)c1=O | . | . | . | -8.6 | . | 4.0%
COc1ccccc1Oc1nc2c(c(=O)n(Cc3ccccc3F)c(=O)n2C)n1C | 14.7µM* | -25.3% | -5.3% | 10.5 | ? | 2.82µM*
c1ccc(-c2onc(-c3ccco3)c2-c2ccc3c(c2)OCO3)cc1 | 13.1µM* | ? | 0.3% | 14.3 | -8.5% | 50.1µM*
CCOC(CN=c1nc(N(C)C)ss1)OCC | . | . | . | 4.8 | -0.1% | .
SMILES | Pf growth 96h | Pf growth 48h | SARS PLpro yeast | HCMV inh | HCV inh | Sm TGR inh
OC(CNCc1ccccc1)(c1ccccc1)c1ccccc1 | 8.28µM* | 13.1µM* | -0.6% | -30.7 | 0.2% | 11.0%
COc1ccc(N2C(=O)N(Cc3cccc(F)c3)c3ccccc3S2(=O)=O)cc1 | ? | ? | -9.5% | . | . | 8.8%
COc1cc(C(C(=O)NC2CCCCC2)N(Cc2cccs2)C(=O)Cc2c[nH]c3ccccc23)cc(OC)c1OC (centres undefined) | 8.28µM* | 9.28µM* | -7.4% | -79.2* | ? | 1.7%
O=C(NC1CCCCCCC1)c1cnccn1 | -9.0% | . | -0.9% | -18.9 | 19.6% | 0.0%[11.4 µM]
COc1ccccc1Nc1nc2ccccc2[nH]1 | ? | ? | -2.1% | 28.8 | -19.5% | 0.0%
CCCCCCCCN1C(=O)[C@H](CC(=O)N2CCOCC2)C[C@@]2(C(=O)OCC)CCCC=C12 | . | . | . | -3.2 | . | .
CC(=O)Nc1ccc2c(c1)Cc1cc(N3C(=O)C=CC3=O)ccc1-2 | . | . | . | -65.9* | -15.2% | .
COc1cc(Br)cc(/C=C/c2ccc3cccc(O)c3n2)c1O | 10.3% | -12.5%[0.00184 µM] | -0.4% | -26.4 | ? | -30.4%
Cc1ccc(N2C(=O)C3C(C2=O)C(C(=O)c2ccc(Cl)cc2)N2CCCC32)cc1 (centres undefined) | . | ? | -0.5% | 40.9 | 15.7% | 28.2µM*
COc1cc2c(cc1OC)CN(CC(=O)NC(=O)NCc1ccccc1)CC2 | ? | 9.28µM* | 4.7% | 25.7 | -1.6% | 9.5%
COc1ccc(F)cc1-c1cc(C(=O)Nc2cccnc2)[nH]n1 | . | . | . | 44.0 | . | .
C#CCOCCOCCOCCNc1nc(N2CCN(C(=O)CCCCCCCCCCNC(=O)[C@H](CO)n3cc(CCCSC)nn3)CC2)nc(N2CCN(C(=O)CCCCCCCCCCNC(=O)[C@H](CCCCN)n3cc(C[C@@H](C)CC)nn3)CC2)n1 | 1.85µM* | 1.31µM* | -1.8% | . | ? | -0.8%
Cc1cc(C)c(Cn2c3ccccc3c3cnn(CC(=O)NCCN4CCOCC4)c(=O)c32)c(C)c1 | ? | ? | -3.9% | ? | ? | -6.2%
COc1ccc(N=C2S/C(=C\c3ccc(C)s3)C(=O)N2CC(C)C)cc1 | ? | ? | 2.8% | -1.5 | 6.7% | -6.4%
COc1ccc(C(=O)c2cn(Cc3cccc(C)c3)c3cc4c(cc3c2=O)OCO4)cc1 | . | . | . | -35.3 | . | -1.5%

Bioassay records as filed in PubChem.
